Several values for one entry are separate records, joined by “and”; a condition that tells them apart may be missing. Equal values may be shown once. Records with an inconclusive call do not appear. Some compounds were tested as several samples or in several runs, with calls that do not always agree. Activity calls are given as the source filed them. Calls follow the shape of the dose curve; as a rule, active = well fitted curve in the direction sought with a large enough effect; inconclusive = small, poorly fitted or top-dose-only effect, or another doubt; inactive = no such curve, though single readings can be large; an effect the other way counts as inactive or inconclusive.

This passage reports Potency, max response and outcome results from PubChem BioAssay (NCATS).

Test [1] deals with TAB109. In words: qHTS profiling for inhibitors of Plasmodium falciparum proliferation (AID 504749). Also: nearly all actives have a fitted effect of over 60% in size. As to conditions: P. falciparum in erythrocytes, SYBR Green DNA, 72 h; series mostly up to 28.7 µM. In short, it runs like this:
(§1)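 P. falciparum-infected erythrocytes (0.3% parasitemia, 2.5% hematocrit final) were exposed to compounds for 72 h at 37 C in 5% CO2, then lysed with SYBR Green buffer overnight at room temperature; parasite DNA fluorescence was normalized to artemisinin and DMSO controls.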

The subject of test [2] is TAB113. The description is as above. As to conditions: P. falciparum in erythrocytes, SYBR Green DNA, 72 h; series mostly up to 28.7 µM. In short, it runs like this: as §1
Test [3] concerns TAB165. The test is described as above. As to conditions: P. falciparum in erythrocytes, SYBR Green DNA, 72 h; series mostly up to 28.7 µM. In short, it runs like this: as §1
The subject of test [4] is W2. The test is described as above. As to conditions: P. falciparum in erythrocytes, SYBR Green DNA, 72 h; series mostly up to 28.7 µM. In short, it runs like this: as §1
Test [5] relates to CRL-7250. In words: Cytotoxic Profiling of Annotated Libraries Using Quantitative High-Throughput Screening (AID 1296008). Also: nearly all actives have a fitted effect of over 60% in size. As to max response: % is scaled to controls: 0 for no effect and ±100 for the full control effect. As to conditions: Five cell lines viability, CellTiter-Glo ATP luminescence, 48-72 h; max response: stronger effect = lower value. In short, it runs like this: (§2)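 Compounds were pin-transferred onto cells and incubated 48 or 72 hr at 37 degree Celsius, 95% humidity. CellTiter-Glo was added, plates sat 10 min at room temperature, then ATP-coupled luminescence was imaged as the viability read-out.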
On the technique in general: Cellular ATP, detected with luciferase, serves as a proxy for viable cell number.

Test [6] has as its system HEK293. The test is described as above. To be noted: Five cell lines viability, CellTiter-Glo ATP luminescence, 48-72 h; max response: stronger effect = lower value. In short, it runs like this:
as §2

The subject of test [7] is HaCat. The description is as above. To be noted: Five cell lines viability, CellTiter-Glo ATP luminescence, 48-72 h; max response: stronger effect = lower value. In short, it runs like this: as §2
In test [8] the test system is KB-3-1. The test is described as above. As to conditions: Five cell lines viability, CellTiter-Glo ATP luminescence, 48-72 h; max response: stronger effect = lower value. In short, it runs like this: as §2
The test system of test [9] is NIH3T3. The description is as above. As to conditions: Five cell lines viability, CellTiter-Glo ATP luminescence, 48-72 h; max response: stronger effect = lower value. In short, it runs like this: as §2
Test [10] has as its system HEK293T. In words: qHTS assay to identify novel small-molecules to repurpose for Merkel cell carcinoma treatment (AID 1296009). Also: nearly all actives have a fitted effect of over 60% in size. As to conditions: MCC and control cell lines, CellTiter-Glo viability, 72 h; at 44.8 µM (top of the series). In short, it runs like this: (§3)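 Cells exposed to NPC (8-point) and MIPE (11-point) compound dilutions for 72 hr at 37 degree celsius; viability read by CellTiter-Glo luminescence, normalized to no-cell and DMSO in-plate controls.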
In general terms: In qHTS, concentration-response curves come from the screen itself.

Test [11] has as its system MCC-13. The test is described as above. As to conditions: MCC and control cell lines, CellTiter-Glo viability, 72 h; series mostly up to 46 µM. In short, it runs like this:
as §3

The test system of test [12] is MKL-1. Described as above. To be noted: MCC and control cell lines, CellTiter-Glo viability, 72 h; series mostly up to 46 µM. In short, it runs like this: as §3
Test [13] has as its system NIH3T3. The description is as above. As to conditions: MCC and control cell lines, CellTiter-Glo viability, 72 h; at 44.8 µM (top of the series) unless noted. In short, it runs like this:
as §3

The subject of test [14] is UISO. Described as above. As to conditions: MCC and control cell lines, CellTiter-Glo viability, 72 h; series mostly up to 46 µM. In short, it runs like this: as §3
For test [15], the system named is WaGa. Described as above. To be noted: MCC and control cell lines, CellTiter-Glo viability, 72 h; series mostly up to 46 µM. In short, it runs like this:
as §3

Test [16] deals with C33A. In words: Primary qHTS to identify gynecologic anti-cancer compounds using libraries of approved drugs and bioactive compounds (AID 1345084). Also: nearly all actives have a fitted effect of over 55% in size. To be noted: Gynecologic cancer cell panel viability, ATPlite luminescence, 48 h; series mostly up to 57.5 µM. In short, it runs like this:
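In this quantitative HTS, cell killing is estimated from loss of ATP-dependent luciferase light. Cells see five compound concentrations over a 48 h exposure.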

In test [17] the test system is MKL-2. In words: qHTS assay to identify novel small-molecules to repurpose for Merkel cell carcinoma treatment (AID 1296009). Also: nearly all actives have a fitted effect of over 60% in size. As to conditions: MCC and control cell lines, CellTiter-Glo viability, 72 h; series mostly up to 46 µM. In short, it runs like this: as §3
Test [18] deals with MCC-26. The description is as above. To be noted: MCC and control cell lines, CellTiter-Glo viability, 72 h; series mostly up to 46 µM. In short, it runs like this: as §3
For test [19], the system named is CRL-7250. Described as above. As to conditions: MCC and control cell lines, CellTiter-Glo viability, 72 h; series mostly up to 44.8 µM. In short, it runs like this:
as §3
Potency is read from the fitted curve at half-maximal effect.

`O=[N+]([O-])c1cc([As](=O)(O)O)ccc1O`: the Potency in [1] is 3.16 µM (active); in test [2] it was 3.16 µM (active); in test [3], 3.55 µM (active); in test [4], 2.56 µM (active). Besides, the max response was -0.161% (inactive) in [5], -8.07% (inactive) in test [7] and -14.1% (inactive) in [8]. Also, the compound was called inactive in test [6], in [9], in test [10] and in test [13]. In addition, the Potency entry in [11], in test [12], in test [14], in test [15] and in test [16] was “inactive” in each case.

In the case of `Cc1sc2c(c1C)C(c1ccc(Cl)cc1)=N[C@@H](CC(=O)OC(C)(C)C)c1nnc(C)n1-2`, the Potency in [5] is 0.372 µM (active); in [6], 0.526 µM (active); in [12], 5.9 µM (active); in test [17] it was 0.264 µM (active); in [15] it was 2.35 µM (active).

As to `NCC(O)c1ccc(O)cc1` (stereo unspecified), the Potency result in test [1], in test [2], in [3], in test [11], in test [18] and in test [12] was “inactive” throughout. Also, the Potency entry in test [17], in [14], in [15] and in test [16] was “inactive” each time. In addition, the max response is 4.85% (inactive) in [5]; 4.81% (inactive) in [6]; -2.74% (inactive) in test [7]; -4.37% (inactive) in test [8]; -5.72% (inactive) in [9].

Take `CC[N+](CC)(CC)CC`: the Potency entry in [1], in test [2], in test [3], in test [4], in [11] and in test [12] was “inactive” throughout. For the same compound, the Potency entry in [17], in test [14], in test [15] and in test [16] was “inactive” throughout. Also, the result in test [5], in [9], in [19] and in test [13] was inactive. The max response in test [7] is -5.59% (inactive); in test [8] it was -7.23% (inactive).

As for `C[C@@H]1[C@@H](C(=O)C[C@H]2O[C@@H]3O[C@]4(C)CC[C@@H]5[C@H](C)CC[C@@H]([C@H]2C)[C@@]35OO4)O[C@@H]2O[C@]3(C)CC[C@H]4[C@H](C)CC[C@@H]1[C@@]24OO3`, the Potency was 4.18 µM (active) in [5]; 0.332 µM (active) in test [6]; 5.26 µM (active) in [7]; 14.8 µM (active) in test [12]; 0.662 µM (active) in test [17]; 0.372 µM (active) in test [14]. The Potency in test [15] is 2.64 µM (active). Also, the Potency result in [18] was “inactive”.

`C[C@]12CCC(=O)C(O)=C1CC[C@@H]1[C@@H]2CC[C@]2(C)C(=O)CC[C@@H]12`: the max response in [5] was -13.2% (inactive); in [7], -15.5% (inactive); in [8], -15.7% (inactive); in test [9] it was -5.78% (inactive). The Potency entry in test [11], in [18], in test [12], in test [17], in test [14] and in test [15] was “inactive” throughout. In addition, the Potency entry in [16] is “inactive”.

As for `O=C1NC(=O)C(c2ccccc2)(c2ccccc2)N1`, the outcome in [19] was inactive.

As for `CC(=O)[C@H]1CC[C@H]2[C@@H]3CC[C@H]4C[C@H](O)CC[C@]4(C)[C@H]3C(=O)C[C@]12C`, the Potency entry in test [1], in [2], in test [3], in [4], in [11] and in [18] was “inactive” each time. Further, the Potency result in test [12], in test [17], in [14], in test [15] and in test [16] was “inactive” each time. For the same compound, the max response was -2.84% (inactive) in test [5], 0.502% (inactive) in test [7] and -4.21% (inactive) in test [8]. Also, the compound was classed as inactive in [9] and in test [13].

On to `CN(C)c1ccc(O)c2c1C[C@H]1C[C@H]3[C@H](N(C)C)C(=O)C(C(N)=O)=C(O)[C@@]3(O)C(=O)C1=C2O`, for which the outcome in [19] was inactive.

With `CCOC(=O)[C@H](CCc1ccccc1)N[C@@H](C)C(=O)N1Cc2cc(OC)c(OC)cc2C[C@H]1C(=O)O`, in test [19], the compound was called inactive.

Take `Oc1cc(Cl)ccc1Oc1ccc(Cl)cc1Cl`: the Potency in test [1] was 10 µM (active); in test [2] it was 4.47 µM (active); in test [3], 3.55 µM (active); in test [4], 3.38 µM (active); in test [5], 39.4 µM (active); in test [11] it was 44.2 µM (active) and inactive. Further, the Potency in test [17] was 24.8 µM (active); in test [14], 44.2 µM (active); in test [15], 55.6 µM (active); in test [16], 28.2 µM (active) and inactive. Moreover, the max response in [8] was 3.49% (inactive). In test [18], the Potency result is “inactive”.

On to `CN1C[C@H](CNC(=O)OCc2ccccc2)C[C@@H]2c3cccc4c3c(cn4C)C[C@H]21`, for which the Potency was 5.62 µM (active) in [1], 12.6 µM (active) in test [2], 10 µM (active) in test [3] and 4.78 µM (active) in [4]. Also, the max response is -40.8% (inactive) in [7] and -8.28% (inactive) in [8]. Also, the Potency entry in [11] and in test [16] was “inactive” throughout.

Consider `CCOC(=O)C1(c2ccccc2)CCN(CCC(C#N)(c2ccccc2)c2ccccc2)CC1`, for which the Potency in test [1] was 3.16 µM (active); in test [2], 2.24 µM (active); in test [3], 2.51 µM (active); in test [4] it was 4.78 µM (active); in test [6] it was 7.5 µM (active). For the same compound, the max response was -18.2% (inactive) in test [7], -29% (inactive) in test [8] and -8.7% (inactive) in [9]. Moreover, the Potency result in test [11], in [18], in test [12] and in test [16] was “inactive” each time.

Regarding `Cn1cc(C2=C(c3cn(C4CCN(Cc5ccccn5)CC4)c4ccccc34)C(=O)NC2=O)c2ccccc21`, the max response in [5] is -3.19% (inactive) and -9.47% (inactive); in test [7], -7.11% (inactive); in test [8], 7.73% (inactive) and 20.1% (inactive). The compound was called inactive in test [9] and in test [13]. Besides, the Potency result in test [11], in test [18], in [12], in [17], in test [14] and in [15] was “inactive” each time. In addition, the Potency entry in test [16] was “inactive”.

Turning to `O=C1[C@H](CC[C@H](O)c2ccc(F)cc2)[C@@H](c2ccc(O)cc2)N1c1ccc(F)cc1`, the compound was called inactive in test [19].

Turning to `CS(=O)(=O)OCCCCOS(C)(=O)=O`, the call in test [19] was inactive.
